TRb SRC2 PPI: qHTS for Inhibitors of the Interaction of Thyroid Hormone Receptor and Steroid Receptor Coregulator 2 | Thyroid hormone receptor beta (Homo sapiens), P10828 | TRbeta-SRC2 peptide binding, fluorescence polarization; receptor liganded with 1 µM T3 | Potency, µM (doses to about 106 µM), for the others: at the highest dose activity change, negative = inhibition, usual class: inhibitors | actives 0.065% (n = 280,000) | AID 1469, 2008;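 also: plate controls were bound peptide for no effect and peptide without receptor for full effect; nearly all actives have a fitted effect of over 50% in size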
Target sequence (P10828 whole entry, looked up): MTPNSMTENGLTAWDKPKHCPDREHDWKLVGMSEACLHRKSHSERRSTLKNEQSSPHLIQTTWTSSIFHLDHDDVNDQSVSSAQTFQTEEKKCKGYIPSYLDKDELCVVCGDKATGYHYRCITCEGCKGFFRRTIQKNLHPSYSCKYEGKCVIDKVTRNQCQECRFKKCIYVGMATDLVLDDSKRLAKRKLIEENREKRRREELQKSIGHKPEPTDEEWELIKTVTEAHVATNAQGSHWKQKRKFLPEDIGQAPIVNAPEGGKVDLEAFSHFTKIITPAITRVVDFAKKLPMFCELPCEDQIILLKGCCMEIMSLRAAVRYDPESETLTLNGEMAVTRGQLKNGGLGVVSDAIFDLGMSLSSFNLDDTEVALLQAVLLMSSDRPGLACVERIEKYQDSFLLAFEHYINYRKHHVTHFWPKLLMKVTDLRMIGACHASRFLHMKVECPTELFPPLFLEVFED
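Polarization signal, normalized between peptide-alone and full complex controls, measured compound effects on T3-liganded human TRb LBD (0.6 uM) binding 20 nM Texas Red SRC2 peptide after 5 hr.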
RECQ1 inh-1: qHTS Assay for Inhibitors of RecQ-Like Dna Helicase 1 (RECQ1). ATP-dependent DNA helicase Q1 (Homo sapiens), P46063. RECQ1 DNA unwinding, red fluorescence kinetic read. Potency, µM (top dose mostly 57.3 µM), for inactives: at the top dose activity, negative = inhibition, most hits filed as inhibitors. actives 0.54% (n = 240,000). AID 2549, 2010;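 also: plate controls were vehicle for no effect and no enzyme for full effect; nearly all actives have a fitted effect of over 30% in size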
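50 nM RECQ1T1 preincubated 15 min with compound in Tris pH 8.0 buffer with MgCl2, DTT, Tween-20 and 2.5 ug/ml poly(dI-dC); started with 200 nM TAMRA/BHQ-2 forked duplex and 2 mM ATP. Unwinding read as fluorescence (525/598 nm), two reads 2 h apart.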
TexasRed fluor: Total Fluorescence Counterscreen for Inhibitors of the Interaction of Thyroid Hormone Receptor and Steroid Receptor Coregulator 2 | TRb/SRC2 Texas Red total fluorescence interference | Potency, µM (titrated, usually from 106 µM), for inactives: top-dose fluorescence change, negative = quenching | actives 0.29% (n = 280,000); active = well fitted curve in either direction with a large enough effect; inconclusive = small, poorly fitted or top-dose-only effect
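Human TRb ligand-binding domain at 0.6 uM with 20 nM Texas Red SRC2 peptide in Tris buffer containing 1 uM T3 and 5% DMSO, incubated with compound 5 h at ambient temperature. Total fluorescence (555/632 nm) calculated as parallel + 2 × perpendicular.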
BLM inh: qHTS Assay for Inhibitors of Bloom's syndrome helicase (BLM); RecQ-like DNA helicase BLM (Homo sapiens), P54132; recombinant BLM DNA unwinding, fluorescence dequenching; Potency, µM (doses to about 56.1 µM), for inactives: at the top dose activity change, negative = inhibition, actives largely listed as inhibitors; actives 0.2% (n = 350,000); AID 2528, 2010;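 also: plate controls were vehicle for no effect and no enzyme for full effect; nearly all actives have a fitted effect of over 35% in size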
RECQ1 conf: Confirmation qHTS Assay for Inhibitors of RecQ-Like Dna Helicase 1 (RECQ1). shares compounds with RECQ1 inh-1. RECQ1 helicase DNA unwinding, fluorescence. Potency, µM (titrated, usually from 229 µM), without a hit: at the highest dose activity change, negative = inhibition, most hits filed as inhibitors. actives 28% (n = 610). AID 2708, 2010; also: nearly all actives have a fitted effect of over 45% in size
ADP FP counter: Counterscreen for RECQ1 Inhibitors: ADP Fluorescence Polarization Displacement Assay; shares compounds with RECQ1 inh-1; ADP fluorescence polarization displacement counterscreen; Potency, µM (top dose mostly 228 µM), without a hit: at the top dose activity change, negative = inhibition, hits mostly inhibitors; actives 27% (n = 530); also: nearly all actives have a fitted effect of over 45% in size
RECQ1 inh-2: Confirmation qHTS Assay for Inhibitors of RecQ-Like Dna Helicase 1 (RECQ1) - Round 2 Cherry Picks | shares compounds with RECQ1 inh-1 | recombinant RECQ1 DNA unwinding, red fluorescence | Potency, µM (doses to about 119 µM), for the others: at the top dose activity, negative = inhibition, actives largely listed as inhibitors | actives 15% (n = 1,100); also: nearly all actives have a fitted effect of over 50% in size
* marks the source's active call; other numbers are inactive results; [ ] = remark or other dose. The list is not random: actives were taken first. Their share in the collection is about 0.64%. Unless noted, calls follow the shape of the dose curve; as a rule, active = well fitted curve in the direction sought with a large enough effect; inconclusive = small, poorly fitted or top-dose-only effect, or another doubt; inactive = no such curve, though single readings can be large; an effect the other way counts as inactive or inconclusive. Unless noted, % is scaled to controls: 0 for no effect and ±100 for the full control effect; potency is read from the fitted curve at half-maximal effect.

Results for CC1(N)CCC(C(C)(C)N)CC1 (centres undefined) ?
TRb SRC2 PPI: -3%; RECQ1 inh-1: -1%; TexasRed fluor: -2%

How did Cc1nnc(NC(=O)CCSCCC(=O)Nc2nnc(C)s2)s1 do in these assays?
TRb SRC2 PPI: 4%; RECQ1 inh-1: inconclusive; TexasRed fluor: 0%; BLM inh: -27%; RECQ1 inh-2: 16µM*

How did COc1ccc(-c2noc(CCC(=O)Nc3cccnc3)n2)cc1OC do in these assays?
TRb SRC2 PPI: -7%; RECQ1 inh-1: 4%; TexasRed fluor: -1%; BLM inh: 3%

Results for COc1ccccc1CCNC(=O)CSc1ccc(-c2ccco2)nn1 ?
TRb SRC2 PPI: 6%; RECQ1 inh-1: inconclusive; TexasRed fluor: -11%; BLM inh: -11%; RECQ1 inh-2: -11%

How did CCCN(CCC)S(=O)(=O)c1ccc(C(=O)Nc2ccc(OCC(=O)N3CCOCC3)cc2)cc1 do in these assays?
TRb SRC2 PPI: -5%; RECQ1 inh-1: -4%; TexasRed fluor: -3%; BLM inh: -8%; RECQ1 conf: 4%; ADP FP counter: -2%

What do the screens show for `COc1cccc2c1NC(C(=O)O)C1CC=CC21` (centres undefined)?
TRb SRC2 PPI: -19%; RECQ1 inh-1: 8.9µM*; TexasRed fluor: inconclusive; BLM inh: 16µM*; RECQ1 inh-2: inconclusive

Results for O=C(COc1ccc2ccccc2c1)Nc1cccc(C(=O)Nc2ccccc2C(=O)O)c1 ?
TRb SRC2 PPI: 30%; RECQ1 inh-1: inconclusive; TexasRed fluor: -5%; BLM inh: -3%; RECQ1 inh-2: inconclusive

How did COc1ccc2c(c1)O/C(=C\c1ccco1)C2=O do in these assays?
TRb SRC2 PPI: -8%; RECQ1 inh-1: inconclusive; TexasRed fluor: -8%; BLM inh: 3%; RECQ1 inh-2: -8%

What do the screens show for `O=[N+]([O-])c1cc(S(=O)(=O)Nc2ccccc2)ccc1N1CCN(c2ccccc2)CC1`?
TRb SRC2 PPI: 4%; RECQ1 inh-1: -12%; TexasRed fluor: 1%; BLM inh: -11%

What do the screens show for `O=c1cc(-c2ccc(O)cc2O)oc2ccccc12`?
TRb SRC2 PPI: 0%; RECQ1 inh-1: -5%; TexasRed fluor: -2%; BLM inh: 2%

Results for CC(NC(=O)/C(=C/c1ccc2c(c1)OCO2)NC(=O)c1cccc([N+](=O)[O-])c1)C(=O)O (centres undefined) ?
TRb SRC2 PPI: 10%; RECQ1 inh-1: -5%; TexasRed fluor: -6%; BLM inh: -4%; RECQ1 conf: 14%; ADP FP counter: -15%

How did CC(=O)[C@]1(O)Cc2c(O)c3c(c(O)c2[C@@H](O[C@H]2C[C@H](N)[C@H](O)[C@H](C)O2)C1)C(=O)c1c(O)cccc1C3=O do in these assays?
TRb SRC2 PPI: 22µM*; RECQ1 inh-1: 28µM*; TexasRed fluor: 45µM*[fluorescent]; BLM inh: 28µM*; RECQ1 conf: 100µM*; ADP FP counter: 0.89µM*

Results for Cc1ccc(CCNC(=O)CSCc2nc(-c3ccc(C)cc3)oc2C)cc1 ?
TRb SRC2 PPI: -2%; TexasRed fluor: 3%; BLM inh: -6%

What do the screens show for `Cc1cc(C)cc(NC(=O)CN(C)S(=O)(=O)c2ccc3[nH]c4c(c3c2)CCCC4)c1`?
TRb SRC2 PPI: 4%; TexasRed fluor: 1%; BLM inh: -11%

How did CCc1cccc(C)c1NC(=O)Cn1cc2c(n1)CCCCC2 do in these assays?
TRb SRC2 PPI: -1%; TexasRed fluor: -1%; BLM inh: -1%

What do the screens show for `Cc1ccc(-c2nc3c(c(=O)[nH]c(=O)n3Cc3ccccc3)n2C)o1`?
TRb SRC2 PPI: -1%; RECQ1 inh-1: 14µM*; TexasRed fluor: -11%; BLM inh: inconclusive; RECQ1 conf: inconclusive; RECQ1 inh-2: inconclusive

Results for CCC1(CC)NC(=O)N(CC(=O)Nc2sc3c(c2C(N)=O)CCC3)C1=O ?
TRb SRC2 PPI: -8%; RECQ1 inh-1: 22µM*; TexasRed fluor: -5%; BLM inh: -19%; RECQ1 conf: 45µM*; ADP FP counter: inconclusive; RECQ1 inh-2: inconclusive

Results for COc1ccc(-n2cccc2/C=C2/NC(=O)N(c3cccc(Cl)c3)C2=O)cc1 ?
TRb SRC2 PPI: 0%; RECQ1 inh-1: -8%; TexasRed fluor: 1%; BLM inh: 3%

Results for O=[N+]([O-])c1cc(S(=O)(=O)C(F)(F)F)ccc1N1CCN(c2ccccc2)CC1 ?
TRb SRC2 PPI: 4%; RECQ1 inh-1: inconclusive; TexasRed fluor: -1%; BLM inh: -4%; RECQ1 inh-2: -4%

What do the screens show for `CN(C)c1ncc2nc(-c3ccccc3)c(=O)n(C)c2n1`?
RECQ1 inh-1: -9%; BLM inh: -5%

How did Cc1ccc(CNCc2ccccc2Cl)s1 do in these assays?
TRb SRC2 PPI: 2%; TexasRed fluor: -3%; BLM inh: -1%

What do the screens show for `CC1=CC(=C(c2ccc(N)cc2)c2ccc(N)cc2)C=CC1=N`?
BLM inh: -14%

Results for Cn1cnnc1Sc1ccc(/C=C(\CCC(=O)O)c2nc3ccccc3s2)cc1[N+](=O)[O-] ?
TRb SRC2 PPI: 6%; RECQ1 inh-1: 14%; TexasRed fluor: -3%; BLM inh: -5%; RECQ1 conf: 11%; ADP FP counter: 1%

What do the screens show for `O=C(O)c1cccc(Cn2c(Cl)c(/C=N/NC(=O)c3ccccc3Cl)sc2=O)c1`?
TRb SRC2 PPI: -5%; RECQ1 inh-1: -10%; TexasRed fluor: -6%; BLM inh: 4%

Results for COc1ccc(/C=C/C(=O)Nc2nc(-c3cccs3)ns2)cc1 ?
TRb SRC2 PPI: 2%; TexasRed fluor: 3%; BLM inh: -7%

Bioassay records deposited in PubChem by National Center for Advancing Translational Sciences (NCATS).
